Test results as given in PubChem BioAssay (NCATS).
Records with an inconclusive call do not appear. A call without a number means that no potency is given here. Active and inactive are the calls of the source. Calls come from the whole dose curve; as a rule, active = well fitted inhibition curve with a large enough effect; inconclusive = small, poorly fitted or top-dose-only effect; inactive = no such curve, though single readings can be large or run the other way.

What follows are molecules tested on Zika virus NS2B-NS3 protease (linked construct) (assay: Primary screen NINDS Rhodamine qHTS for Zika virus inhibitors (AID 1347160; note: nearly all actives have a fitted effect of over 55% in size)). Details: purified NS2B-NS3 protease, Rhodamine110 substrate fluorescence; series mostly up to 57.1 µM.
Outline: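 Rhodamine110-peptide cleavage (1.5 µM substrate) by 25 nM linked NS2B-NS3 enzyme at pH 8.0 (Tris, Tween 20), after 15 min RT preincubation with compounds; 15-min fluorescence change normalized to controls and Hill-fitted.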

Row | Structure (SMILES) | Potency | activity change, negative = inhibition
1 | c1cc(-c2cnn3cc(-c4ccc(N5CCNCC5)cc4)cnc23)c2cccnc2c1 | inactive | 
2 | COc1cc(C(=O)NC(=S)Nc2cccc(NC(=O)c3ccccc3)c2)cc(OC)c1OC | inactive | 
3 | O=C(NCc1ccccc1)c1ccc2c(=O)n(-c3cccc(C(F)(F)F)c3)c(=S)[nH]c2c1 | inactive | 
4 | CC(C)Nc1nc(Nc2ccccc2)nc(-c2ccccc2)n1 | inactive | 
5 | CC(C)c1cccc(C(C)C)c1NC(=O)Nc1ccc(Sc2ccc([N+](=O)[O-])cc2)cc1 | inactive | 
6 | CNc1ccc([N+](=O)[O-])c(Nc2ccc3[nH]ncc3c2)n1 | inactive | 
7 | CC1CC(=O)C2=C(C1)C1OC1C1(O)C2C(=O)c2cccc(O)c2C1O (stereo unspecified) | inactive | 
8 | Fc1ccc2c(CCNCc3cccc(OCC(F)(F)C(F)F)c3)c[nH]c2c1 | inactive | 
9 | O=c1cc(NCCCN[C@@H]2CCOc3c(Br)cc(Br)cc32)[nH]c2ccsc12 | inactive | 
10 | C=C[C@](C)(O)CC[C@H]1C(C)=CC(=O)[C@H]2C(C)(C)CCC[C@]12C | inactive | 
11 | Nc1ncnc2c1nc(Cl)n2C1OC2COP(=O)(O)OC2C1O (stereo unspecified) | inactive | 
12 | C[C@@H](Nc1ncnc2[nH]c(-c3ccc(O)cc3)cc12)c1ccccc1 | inactive | 
13 | C/C=C(\C)C(=O)O[C@@H]1[C@@H](C)[C@]2(O)[C@@H]3C=C(C)C(=O)[C@H]3CC(CO)=C[C@H]2C2C(C)(C)[C@@]21OC(=O)C(C)CC (stereo partly specified) | inactive | 
14 | O=C1C(Cc2ccc(O)cc2)N2C(=O)CCN(C(=O)NCc3ccccc3)C2CN1Cc1cccc2ccccc12 (stereo unspecified) | inactive | 
15 | CC(C)(Cc1ccccc1)NCC(O)c1ccc(O)c(NS(C)(=O)=O)c1 (stereo unspecified) | inactive | 
16 | CCC(C)C(=O)OC12C(OC(C)=O)C(C)C3(O)C(C=C(CO)CC4(O)C(=O)C(C)=CC43)C1C2(C)C (stereo unspecified) | inactive | 
17 | Cc1[nH]c(/C=C2\C(=O)Nc3ccc(F)cc32)c(C)c1C(=O)NCCN1CCCC1 | inactive | 
18 | Cc1ccccc1C(C(=O)NC1CCCCC1)N(C(=O)Cn1cnc2ccccc21)c1cccc(F)c1 (stereo unspecified) | inactive | 
19 | CC(=O)O[C@@H]1C[C@]2(C)[C@@]3(CCC4[C@@]5(C)CC[C@H](O[C@@H]6O[C@H](C(=O)O)[C@@H](O)[C@H](OC7OC(CO)C(O)C(O)[C@H]7O[C@@H]7O[C@@H](C)[C@H](O)[C@@H](O)[C@H]7O[C@@H]7OC[C@](O)(CO)[C@H]7O)[C@H]6OC6OC(CO)C(O)C(O)C6O)C(C)(C)C5CC[C@]42C)OC[C@@]12CCC(C)(C)CC23 (stereo partly specified) |  | -13.3% [at 10.7 µM] (inactive)
20 | CC(=O)OC[C@]12[C@H](OC(C)=O)C(=O)[C@@H]3[C@@H](O)[C@@]14O[C@@]3(C)COC(=O)c1cccnc1[C@@H](C)[C@H](C)C(=O)O[C@@H]([C@H](O)[C@@H]2OC(C)=O)[C@]4(C)O | inactive | 
21 | Cc1ccc(C(C)C)c(O[C@@H]2O[C@H](CO)[C@@H](O)[C@H](O)[C@H]2O)c1 | inactive | 
22 | O=C1COC2(CCN(S(=O)(=O)c3ccc(-c4ccc5cccnc5c4)cc3)CC2)CN1C1CC1 | inactive | 
23 | COc1cc(C(N)=O)nc(-c2ccccn2)c1O | inactive | 
24 | CC(C)/C=C1\NC(=O)C(C(C)C)n2c1nc1ccccc1c2=O (stereo unspecified) | inactive | 
25 | COc1cc2c(NC3CCN(C(C)C)CC3)nc(N3CCC(F)(F)CC3)nc2cc1OCCCN1CCCC1 | inactive | 
26 | CC(C)(C)OC(=O)c1ncn2c1C(C)(C)Nc1ccccc1-2 | inactive | 
